This is a sample that favours compounds with a hit; in the whole collection about 7.5% have one here.
TSHR antagonist: Antagonists of the Thyroid Stimulating Hormone Receptor: HTS campaign; TSHR-expressing cells, TSH-stimulated cAMP HTRF, 2 h; stronger effect = lower value; Thyrotropin receptor (Homo sapiens), P16473; activity change, negative = inhibition, % at 11.5 µM; actives 0.2% (n = 330,000); AID 504810, 2011;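 active = activity change below a set negative limit, meaning inhibition stronger than a set level, cut at about -70% in these data; inconclusive = activity change between two set negative limits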
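Competitive HTRF cAMP read-out (cryptate anti-cAMP antibody, cAMP-d2; 30 min, room temperature) in freshly harvested TSHR cells. Compounds added before TSH at EC80 (4nM final), followed by 2 hours' incubation at 37 deg C.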
RORg inh: qHTS for inhibitors of ROR gamma transcriptional activity; actives 5.4% (n = 310,000); Drosophila S2 Gal4-RORgamma UAS-luciferase reporter, 20 h; Potency, µM (series often up to 53.6 µM), inactives show at the top dose activity change, negative = inhibition, most hits filed as inhibitors; AID 2551, 2010; Nuclear receptor ROR-gamma (Mus musculus), P51450; note: potency is the fitted concentration of half-maximal effect; nearly all actives have a fitted effect of over 60% in size
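Stably transfected Drosophila Schneider cells are the test system, with ROR gamma fused to Gal4 and luciferase under UAS control; luminescence is read after 20 hr of 700 uM copper sulfate induction at ambient temperature.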
ELG1 repair inh: qHTS screen for small molecules that inhibit ELG1-dependent DNA repair in human embryonic kidney (HEK293T) cells expressing luciferase-tagged ELG1; HEK293T ELG1-luciferase reporter, luminescence, 16 h; DNA damage induced by 5-fluorouridine; Potency, µM (series often up to 46.1 µM), without a hit: at the highest dose activity change, negative = inhibition, hits mostly inhibitors; actives 2.3% (n = 330,000); AID 504467, 2011; note: potency is the fitted concentration of half-maximal effect; nearly all actives have a fitted effect of over 55% in size
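Quantitative HTS, concentration-response format. 2,000 cells/well co-treated with 5-fluorouridine and compound, 16 hr in 5% CO2 at 37 °C; ONE-Glo luminescence read after 30 min.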
B2AR arrestin: qHTS assay of beta-arrestin-biased ligands of beta2-adrenergic receptor; beta-arrestin recruitment to beta2AR, cell-based reporter; Potency, µM (titrated, usually from 46.1 µM), for the others: top-dose activation, actives largely listed as activators; actives 0.02% (n = 330,000); AID 492947, 2010;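 note: potency is the fitted concentration of half-maximal effect; 0% = DMSO controls and full agonism = EC100 isoproterenol or metaproterenol; nearly all actives have a fitted effect of over 65% in size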
Target sequence (P07550 whole entry, looked up): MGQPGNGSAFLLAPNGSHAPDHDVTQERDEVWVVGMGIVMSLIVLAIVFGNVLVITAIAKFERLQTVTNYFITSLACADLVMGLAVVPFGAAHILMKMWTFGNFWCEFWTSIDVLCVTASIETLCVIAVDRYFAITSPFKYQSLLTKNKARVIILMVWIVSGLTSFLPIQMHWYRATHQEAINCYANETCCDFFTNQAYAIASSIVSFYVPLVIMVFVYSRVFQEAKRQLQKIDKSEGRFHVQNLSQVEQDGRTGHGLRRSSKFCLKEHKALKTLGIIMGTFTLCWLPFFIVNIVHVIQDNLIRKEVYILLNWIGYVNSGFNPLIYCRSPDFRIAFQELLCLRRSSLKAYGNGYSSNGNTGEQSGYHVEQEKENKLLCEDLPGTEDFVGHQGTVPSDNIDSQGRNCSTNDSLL
Gal4-VP16 FLuc: VP16 counterscreen qHTS for inhibitors of ROR gamma transcriptional activity; actives 3.5% (n = 310,000); Drosophila S2 Gal4-VP16 UAS-luciferase, luminescence, 20 h; Potency, µM (doses to about 53.6 µM), inactives show top-dose activity, negative = inhibition, hits mostly inhibitors; AID 2546, 2010;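 note: Gal4-VP16 expression switched on by copper sulfate through the metallothionein promoter; potency is the fitted concentration of half-maximal effect; nearly all actives have a fitted effect of over 50% in size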
* hit, by the source's call; ? = inconclusive; / = no result given; [ ] = another dose, or the depositor's remark. Unless noted, calls come from the whole dose curve; as a rule, active = well fitted curve in the direction sought with a large enough effect; inconclusive = small, poorly fitted or top-dose-only effect, or another doubt; inactive = no such curve, though single readings can be large; an effect the other way counts as inactive or inconclusive. Unless noted, % is set by controls: 0 for no effect and ±100 for the full control effect.

SMILES	TSHR antagonist	RORg inh	ELG1 repair inh	B2AR arrestin	Gal4-VP16 FLuc
CC(C)C(C)NC(=O)CSc1nc2scc(-c3ccco3)c2c(=O)n1-c1ccccc1 (centres undefined)	33.8	?	0.0%	-1.8%	14.1µM*
CS(=O)(=O)N1CCC2(CCCN(c3ccccn3)C2)CC1	/	-18.1%	/	/	12.5%
COC(=O)c1ccc(C(NC(=O)OCc2ccccc2)/C(F)=C/[C@@H](C)C(=O)NCCO)cc1 (some centres undefined)	/	6.5%	/	/	-6.3%
O=C(NC(=S)Nc1ccc(F)c([N+](=O)[O-])c1)c1ccccc1F	-4.5	?	?	0.2%	-1.2%
CC(=O)c1cccc(NC(=O)c2ccc(CN3CCc4ccccc4C3)cc2)c1	-25.0	15.9%	8.2µM*	0.2%	?
O=C1CCCC(O)=C1N=Nc1c(Cl)cc(Cl)cc1Cl	-6.6	11.2µM*	15.3%	0.0%	?
CCc1noc(C)c1C(=O)Nc1nnc(C2CCCCC2)s1	-13.2	11.2µM*	-7.2%	-0.1%	?
Nc1nc2cc(S(=O)(=O)N3CCOCC3)ccc2o1	0.4	/	2.4%	-0.4%	/
CC(C)(C)c1ccc(S(=O)(=O)NCC(=O)N2CCN(Cc3ccccc3)CC2)cc1	-19.5	12.3%	-14.5%	0.4%	-6.2%
O=C(Cc1ccccc1)NC(=S)Nc1ccc2oc(-c3ccccc3)nc2c1	10.2	7.08µM*	?	0.1%	7.08µM*
O=C(NNC(=S)Nc1cccc(C(F)(F)F)c1)c1ccccc1Cl	4.5	12.6µM*	-4.8%	-0.2%	10µM*
O=C(Nc1ccc2oc(-c3ccccc3F)nc2c1)c1ccccc1F	33.2	26.8%	?	-0.3%	-13.2%
O=[N+]([O-])c1cccc(/C=N/Nc2nc(NCc3ccccc3)nc(N3CCOCC3)n2)c1	6.3	-31.9%	7.3%	-0.3%	-11.7%
CN(C(=O)COC(=O)c1ccccc1OCc1ccc(F)cc1)C1CCS(=O)(=O)C1 (centres undefined)	3.6	/	2.6%	-0.1%	/
COc1ccc(OC)c(NC(=O)c2csc(Cl)c2OC)c1	-3.0	14.2%	5.1%	-0.8%	26.7%
CN1CCN(C(c2ccccc2)c2ccc(Cl)cc2)CC1 (centres undefined)	6.0	/	-9.4%	0.1%	/
Cc1cccc(C)c1NC(=O)c1cccc2c1C(=O)N(C1CCCCC1)C2	-0.5	8.2%	21.3%	0.6%	-11.6%
CCOC(=O)c1ccc(-n2c(O)c(/C=N/NC(=O)C3COc4ccccc4O3)c3ccccc3c2=O)cc1 (centres undefined)	-19.4	2.51µM*	-12.5%	0.3%	2.82µM*
O=C(CSCc1ccccc1Cl)Nc1ccc(C(=O)O)cc1	-21.5	5.4%	-5.0%	0.1%	14.6%
CC(C)(C)c1ccc(C(=O)Nc2nnc(C3=COCCO3)o2)cc1	3.7	0.178µM*	11.3%	-1.0%	?
C[C@]12c3[nH]c4ccc(Cl)cc4c3CCN1C(=O)[C@@H](CC(=O)NCc1cccc(C(F)(F)F)c1)C[C@@H]2C(=O)N1CCOCC1	-11.1	/	23.1µM*	0.6%	/
CCOc1cccc(/C=C/c2cc(C(=O)O)c3ccccc3n2)c1OC	-10.2	4.47µM*	?	-1.1%	?
N#C/C(=C(\O)Cc1ccccc1)c1nc2ccccc2[nH]1	-4.7	2.82µM*	?	-0.2%	?
CCN(CC(=O)NCCC1=CCCCC1)S(=O)(=O)c1ccccc1	-8.1	-19.6%	16.7%	-0.5%	1.4%
Cc1occc1-c1nc(-c2ccccn2)no1	-3.2	12.6µM*	?	0.1%	?
SMILES	TSHR antagonist	RORg inh	ELG1 repair inh	B2AR arrestin	Gal4-VP16 FLuc
COc1ccccc1C(=O)N1CCN(c2nc3cc(C)c(C)cc3cc2C#N)CC1	10.8	31.0%	23.1µM*	0.8%	5.6%
CCN(CC)S(=O)(=O)c1ccc(Oc2ccccc2OC)cc1	-1.5	18.7%	?	-0.3%	-7.3%
O=c1ccc2ccccc2[nH]1	/	6.31µM*	/	/	12.6µM*
O=C(Cc1ccccc1)Nc1nnc(-c2ccco2)o1	-6.3	2.82µM*	-6.4%	0.5%	10µM*
c1ccc2sc(N3CCOCC3)nc2c1	-1.0	4.2%	?	-0.6%	?
COc1ccc2[nH]c3c(c2c1)CCN1C(=O)C(CC(=O)NCCc2ccccn2)C[C@H](C(=O)N(C(C)C)C(C)C)[C@@]31C (some centres undefined)	11.1	/	13.3%	0.3%	/
C=C(C)CC1(c2ccccc2)Oc2ccccc2-c2nc3cc(Cl)c(Cl)cc3nc21 (centres undefined)	/	-22.0%[10 µM]	/	/	-1.1%[10 µM]
COc1cc(OC)cc(-c2c(-c3ccsc3)c3cc(Br)ccc3n2C)c1	1.3	/	-0.6%	-0.1%	/
CCc1ccc(-c2cc(C(=O)N/N=C/c3ccccn3)[nH]n2)cc1	-3.8	12.6µM*	18.6%	-0.2%	?
N#CCc1c(C#N)c(N)nc(N2CCN(C=O)CC2)c1C#N	3.6	0.7%	-1.2%	-0.8%	0.7%
Cc1ccccc1NC(=O)c1cc2ccccn2n1	-83.6*	-73.6%	?	-1.0%	?
COc1ccc(N(C(=O)c2snc(C(N)=O)c2N)C(C(=O)NCC2CCCO2)c2ccc3ncccc3c2)cc1OC (centres undefined)	-1.0	-34.2%	15.4%	0.3%	6.1%
O=c1cc(/C=C/c2ccccc2)oc2c1ccc1ccccc12	-14.5	-9.8%	18.4µM*	0.0%	?
O=C(O)c1ccc2c3n(nc2c1)-c1ccc(Cl)cc1CO3	0.0	7.08µM*	1.2%	-0.6%	3.16µM*
CCOC(=O)N1CCN(C(=S)NC(=O)C23CC4CC(CC(C4)C2)C3)CC1	-1.1	3.55µM*	-19.0%	0.1%	?
CCOC(=O)CCNC(=O)Nc1ccc2nc(C)n(Cc3ccc(Cl)cc3)c(=O)c2c1	-1.4	-13.3%	14.6µM*	-1.2%	-2.0%
O=C(NC(=S)NCc1ccccc1)C1CCCCC1	-9.5	1.58µM*	-4.3%	12.3%	7.08µM*
COc1c(Cl)ccc(Cl)c1C(=O)NC(=S)N1CCOCC1	7.6	3.55µM*	9.0%	-0.2%	11.2µM*
C=CCNC(=S)NCc1ccccc1	29.0	15.7%	-8.1%	0.4%	-12.2%
CC1=C(C(=O)Nc2ccccc2)C(c2ccc[nH]2)n2ncnc2N1 (centres undefined)	18.0	/	/	-0.4%	/
O=C(Nc1ccc(S(=O)(=O)N2CCCC2)cc1)c1cc(F)c(F)cc1Cl	-12.8	33.3%	14.6µM*	0.3%	4.7%
COc1ccc(CN(C)CC(=O)NCC(=O)Nc2c(C)cccc2C)cc1	18.2	/	14.8%	-0.7%	/
